# HT1080-NT tox = kills 2HG-producing HT-1080-NT fibrosarcoma cells. HT-1080-NT fibrosarcoma viability, CellTiter-Glo ATP luminescence, 48 h. Potency, µM (doses to about 46.1 µM), inactives show at the top dose activity, negative = less viability, usual class: cytotoxic. 1.6% of 360,000 active. AID 686970;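 further: NT is the 2HG producing partner of a matched IDH1 knockdown line; 0% = DMSO-treated cells and -100% = media-only wells without cells; nearly all actives have a fitted effect of over 55% in size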
#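 A 48-hour cytotoxicity screen used HT-1080-NT cells plated 2 hours before compound delivery. ATP-based CellTiter-Glo luminescence measured viability, normalized to DMSO and no-cell controls.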
# KB-V1 cytotox = kills drug-selected multidrug resistant KB-V1 cells; KB-V1 MDR cells viability, CellTiter-Glo, 72 h; Potency, µM (series often up to 46.1 µM), actives largely listed as cytotoxic; 3.4% of 400,000 active; further: nearly all actives have a fitted effect of over 60% in size
#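 KB-V1 cells (P-gp-expressing MDR subline of KB-3-1) in phenol-red-free DMEM with 10% FBS were exposed to library compounds over a concentration series for 72 h at 37 degrees C. Viability read by CellTiter-Glo luminescence; concentration-effect curves fitted after normalization.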
# TDP1 cell noCPT = qHTS for Inhibitors of human tyrosyl-DNA phosphodiesterase 1 (TDP1): qHTS in cells in absence of CPT | DT40 Tdp1-/- hTDP1 cells, no CPT, ATP luminescence, 48 h | Potency, µM (doses to about 46.2 µM), inactives show at the highest dose activity change, negative = growth inhibition, actives largely listed as inhibitors | 15% of 420,000 active; further: nearly all actives have a fitted effect of over 55% in size
#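 Stably hTDP1-transfected Tdp1-null chicken DT40 cells were treated with library compounds minus camptothecin and grown for at least 48 hr at 37 °C, after which cellular ATP was quantified by luminescence.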
# HT1080 IDH1KD tx = HT-1080 IDH1 knockdown cell toxicity (counter line); HT-1080 IDH1 knockdown viability, ATP luminescence, 48 h; Potency, µM (highest dose often 46.1 µM), without a hit: at the highest dose activity, negative = toxicity, usual class: cytotoxic; 2% of 360,000 active;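 further: 0% = DMSO wells and -100% = cell-free medium wells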
#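 After a 2 h attachment period, IDH1KD HT-1080 cells took pin-transferred compound for 48 h at 37 °C; ATP-based luminescence after 10 min room-temperature reagent incubation reported viability.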
# KB-3-1 cytotox = kills parental KB-3-1 adenocarcinoma cells | Potency, µM (doses to about 46.1 µM), usual class: cytotoxic | 1.4% of 400,000 active | KB-3-1 viability, CellTiter-Glo ATP luminescence, 72 h; further: nearly all actives have a fitted effect of over 60% in size
#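 Viability of parental KB-3-1 cells, measured by CellTiter-Glo luminescence, followed a 72 h incubation at 37 °C with pinned compounds in phenol-red-free DMEM containing 10% FBS.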
# TDP1 cell CPT = DT40-hTDP1 cell growth loss with CPT; Potency, µM (doses to about 46.2 µM), inactives show at the top dose activity change, negative = growth inhibition, most hits filed as inhibitors; chicken DT40 Tdp1-/-;hTDP1 cells + 20 nM CPT, ATP luminescence, 48 h; 12% of 420,000 active; AID 686979; further: nearly all actives have a fitted effect of over 55% in size
#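 Chicken DT40 Tdp1-/- cells stably complemented with human TDP1 were seeded at 400 cells/well in medium containing 20 nM camptothecin, exposed to pin-transferred compounds, and grown at 37 °C for at least 48 hr. Viability was read as ATP luminescence.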
# Numbers without * were called inactive; i = inactive; ? = inconclusive; nt = no result shown; [ ] = dose if it differs, or a comment. Shown are actives, neighbours in structure and some others; about 19% of the full set was active somewhere. The call rests on the fitted dose curve; in most records, active means well fitted curve in the direction sought with a large enough effect; inconclusive means small, poorly fitted or top-dose-only effect, or another doubt; inactive means no such curve, though single readings can be large; an effect the other way counts as inactive or inconclusive. Unless noted, on the % scale 0 is the no-effect control and ±100 the full control effect; potency means the concentration at half of the fitted maximal effect.
SMILES,HT1080-NT tox,KB-V1 cytotox,TDP1 cell noCPT,HT1080 IDH1KD tx,KB-3-1 cytotox,TDP1 cell CPT
CCNC(=S)NNC(=O)c1cc(-c2cc(C)ccc2C)nc2ccccc12,-3%,i,15µM*,-10%,i,15µM*
O=C(O)CC(Cc1ccccc1)(C(=O)O)c1ccccc1 (configuration not stated),6%,i,-2%,2%,i,-13%
O=C(CCNS(=O)(=O)c1cccs1)NCc1ccco1,20%,i,-1%,13%,i,-12%
COc1ccc(Cc2nc3ccc(C(=O)NCCc4ncccc4C)cc3o2)cc1OC,-2%,i,23µM*,-6%,i,21µM*
COc1ccc(-c2noc(N3CCC(C(=O)Nc4ccccc4OC)CC3)n2)cc1,6%,i,?,-7%,i,?
CC(OCCN1CCCC1)(c1ccc(F)cc1)c1ccc(F)cc1,-26%,i,?,-27%,i,?
Oc1ccc(CCNc2c3ccccc3nc3ccccc23)cc1O,23µM*,i,1.5µM*,?,18µM*,1.2µM*
CCOc1ccc(NC(=O)c2ccc3c(=O)n4nc(Nc5ccccc5C)sc4nc3c2)cc1,nt,i,6.5µM*,nt,i,?
COc1cccc(-c2cnc3c(NC=O)cc(-c4ccc(O)c(OC)c4)cn23)c1,?,i,2.3µM*,?,?,-89%
CCOC(=O)c1c(C)[nH]c(C)c1S(=O)(=O)N1CCN(c2ccc(Cl)cc2)CC1,nt,i,?,nt,i,?
CCN(CC)C(=O)Oc1ccc2c(=O)c(-c3ccc(OC)cc3)coc2c1,-13%,12µM*,23µM*,4%,?,?
COCCCNC(=O)c1cc(Sc2ccc(F)cc2)nc2ccccc12,-7%,?,?,-13%,i,?
O=C(NCc1ccccc1)C1c2ccccc2OCC(=O)N1CCc1c[nH]c2ccccc12 (configuration not stated),13%,i,?,5%,i,-28%
COc1cc(-c2nccc3cc4c(cc23)OCO4)cc(OC)c1OC,?,5.2µM*,4.6µM*,4.6µM*,4.1µM*,5.8µM*
CC(=O)CCc1c(C)nc2ccc(C)cc2c1Cl,-23%,i,5.2µM*,-16%,i,-8%
CC1NC(=O)c2cc3ccccc3cc2-n2c1nc1cc(F)ccc1c2=O (configuration not stated),-1%,i,?,0%,i,-12%
Cc1ccccc1NC(=O)Cn1c(=O)n(CCC(=O)N2CCc3ccccc3C2)c(=O)c2ccccc21,nt,i,15µM*,nt,i,16µM*
COc1ccc(OC)c(NC(=O)CSc2ncnc3sc(C)cc23)c1,7%,?,?,4%,i,?
CS(=O)(=O)N(CC(=O)Nc1ccc2c(c1)OCO2)c1ccc(Cl)cc1,-3%,23µM*,-18%,-1%,i,6%
O=C(Cc1ccccc1)Nn1c(-c2ccccc2F)nc2ccccc2c1=O,7%,i,-21%,9%,i,6%
COC(=O)c1cc(-c2ccc(S(=O)(=O)N3CCCCC3)cc2)c(C(F)(F)F)s1,-14%,i,23µM*,-8%,i,?
COc1cc(NS(=O)(=O)c2ccc(NC(C)=O)cc2)nc(OC)n1,12%,i,-7%,6%,i,0%
COc1ccc(Cl)cc1NC(=O)CSC1=Nc2ccccc2C2=NC(CCC(=O)NCc3ccc(F)cc3)C(=O)N12 (configuration not stated),nt,nt,16µM*,nt,nt,23µM*
COc1ccc(-c2nnc3sc(-c4ccco4)nn23)cc1OC,9%,2.1µM*,-27%,0%,?,1%
c1ccc2c(c1)Cc1ccccc1O2,6%,i,?,-5%,i,-18%
SMILES,HT1080-NT tox,KB-V1 cytotox,TDP1 cell noCPT,HT1080 IDH1KD tx,KB-3-1 cytotox,TDP1 cell CPT
C[C@]12CCC(=O)C=C1[C@@H]1C[C@@H]1[C@H]1[C@@H]3[C@@H]4C[C@@H]4[C@@]4(CCC(=O)O4)[C@@]3(C)CC[C@@H]12,nt,nt,7.5µM*,nt,nt,8.4µM*
CC(=O)Nc1ccc(C=NNc2ccc([N+](=O)[O-])cn2)cc1,6%,i,-25%,-10%,i,23µM*
CCOC1(/N=C(\C)NS(=O)(=O)c2ccc(Cl)cc2)C(C)=CC(=O)C=C1C,5%,i,?,14%,i,?
COc1cccc2c1C(=O)/C(=C/c1ccc(N(C)C)cc1)C2,nt,i,?,nt,i,?
CCN1CCN(c2nc3c(C)cccn3c(=O)c2C=C(C#N)C#N)CC1,-3%,i,0%,6%,i,-6%
O=C(NCCc1ccccc1)C1CCN(c2ncccn2)CC1,4%,i,-1%,-9%,i,?
Cc1ncc(NS(=O)(=O)c2ccc(N)cc2)nc1C,16%,i,-17%,19%,i,0%
Cc1ccccc1-c1nc(NCC2CC2)nc2ccsc12,-1%,i,?,-12%,i,23µM*
CC(C)CNC(=O)CSc1nc(-c2cccs2)cc(C(F)(F)F)n1,-4%,i,?,-7%,i,?
COc1ccc(Nc2oc(COc3ccccc3F)nc2C#N)cc1,-9%,i,13µM*,0%,i,?
CCCN1C(=O)c2ccccc2NC1c1cc(OC)c(OC)c(OC)c1 (configuration not stated),4%,i,-28%,1%,i,-13%
COc1ccc(/C(C)=N/NC(=O)c2ccc(CSc3cccc4cccnc34)cc2)cc1OC,0%,?,16µM*,-30%,?,?
Cc1ccc(C(=O)Nc2nnc(NC(=S)Nc3ccccc3)s2)cc1,-21%,?,21µM*,-20%,i,?
COc1ccc(S(=O)(=O)N(CC(=O)N2CCN(c3ccccc3)CC2)c2ccccc2)cc1,-1%,?,?,0%,i,-29%
COCCN(CC(=O)Nc1cccc(C)c1C)C(=O)Cc1sc(C)nc1-c1ccc(F)cc1,-3%,i,-22%,-1%,i,0%
CCOc1cc(N2CCOCC2)c(OCC)cc1NC(=O)CN1CCN(Cc2ccc3c(c2)OCO3)CC1,0%,i,?,3%,i,?
Cc1ccc(NC(=O)CCn2cc(C(F)(F)F)ccc2=O)cc1,2%,i,-6%,3%,i,5%

# Compound activity (PubChem BioAssay)
